Columns and labels:
Assay in all cases: log2 ratio of Biotin-Ahx-Ub-VS probe labelling (fragment/DMSO); higher = less target engagement (more negative = stronger competition), active = hit call of the paper (q ≤ 0.05, log2 ratio ≤ -1)
Settings in all cases: compound concentration: 200 uM; treatment time: 3 h
OTUD6B = target: T1, OTUD6B (UniProt Q8N6M0)
T1 sequence (whole entry): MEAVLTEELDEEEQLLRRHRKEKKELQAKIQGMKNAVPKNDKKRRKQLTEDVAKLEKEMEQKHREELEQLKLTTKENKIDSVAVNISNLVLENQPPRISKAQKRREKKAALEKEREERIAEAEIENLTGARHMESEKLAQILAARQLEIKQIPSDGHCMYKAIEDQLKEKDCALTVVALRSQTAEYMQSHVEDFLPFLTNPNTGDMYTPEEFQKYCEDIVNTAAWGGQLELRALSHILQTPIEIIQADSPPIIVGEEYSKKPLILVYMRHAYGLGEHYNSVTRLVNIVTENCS
Summary of the method: (§1)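 In triplicate, 495 µg of HEK293T lysate per sample was incubated with fragment at 200 µM or vehicle for 3 h. Biotin-Ahx-Ub-VS was then added to 0.5 µM final for 1 h, and labelled DUBs were captured with NeutrAvidin, digested with LysC and trypsin, and measured by diaPASEF LC-MS/MS. Data are average log2 fragment/vehicle ratios by unpaired t-test from global-median-normalised Spectronaut label-free quantities, restricted to proteins with ≥2 unique peptides.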

OTUD7B = target: T2, OTUD7B (UniProt Q6GQQ9)
T2 sequence (whole entry): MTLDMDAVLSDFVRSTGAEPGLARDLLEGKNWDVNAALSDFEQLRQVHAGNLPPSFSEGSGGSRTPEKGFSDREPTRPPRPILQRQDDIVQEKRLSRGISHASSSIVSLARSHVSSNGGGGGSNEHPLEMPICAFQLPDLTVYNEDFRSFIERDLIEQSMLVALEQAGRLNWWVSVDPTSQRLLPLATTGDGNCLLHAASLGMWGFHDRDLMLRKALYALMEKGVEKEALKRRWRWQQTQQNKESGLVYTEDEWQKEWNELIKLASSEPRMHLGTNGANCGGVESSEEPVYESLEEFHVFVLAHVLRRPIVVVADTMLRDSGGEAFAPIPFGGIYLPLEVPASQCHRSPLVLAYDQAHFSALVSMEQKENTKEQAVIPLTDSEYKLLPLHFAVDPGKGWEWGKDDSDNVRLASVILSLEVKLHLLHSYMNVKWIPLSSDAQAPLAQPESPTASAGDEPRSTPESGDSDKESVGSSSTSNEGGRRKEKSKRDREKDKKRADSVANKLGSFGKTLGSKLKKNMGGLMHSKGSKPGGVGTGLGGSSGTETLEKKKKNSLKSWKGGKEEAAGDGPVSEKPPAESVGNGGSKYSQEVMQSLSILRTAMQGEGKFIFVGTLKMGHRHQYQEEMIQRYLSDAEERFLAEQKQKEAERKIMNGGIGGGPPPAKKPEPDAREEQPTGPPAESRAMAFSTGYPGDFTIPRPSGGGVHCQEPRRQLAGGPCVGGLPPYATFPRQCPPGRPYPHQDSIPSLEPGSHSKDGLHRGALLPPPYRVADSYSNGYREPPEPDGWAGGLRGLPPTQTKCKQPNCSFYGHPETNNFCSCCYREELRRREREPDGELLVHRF
Summary of the method: as §1

PRPF8 = PRPF8 (UniProt Q6P2Q9)
Summary of the method: as §1

PSMD7 = target: T3, PSMD7 (UniProt P51665)
T3 sequence (whole entry): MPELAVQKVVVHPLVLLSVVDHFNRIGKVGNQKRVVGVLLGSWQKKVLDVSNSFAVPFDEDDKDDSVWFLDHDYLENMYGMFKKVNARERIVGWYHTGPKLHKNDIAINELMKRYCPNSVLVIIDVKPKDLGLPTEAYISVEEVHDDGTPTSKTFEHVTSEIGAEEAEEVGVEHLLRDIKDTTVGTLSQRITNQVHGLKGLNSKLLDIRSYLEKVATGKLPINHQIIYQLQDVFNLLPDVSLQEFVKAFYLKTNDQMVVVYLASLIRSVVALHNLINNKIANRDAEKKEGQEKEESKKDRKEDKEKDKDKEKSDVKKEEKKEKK
Summary of the method: as §1

UCHL1 = UCHL1 (UniProt P09936)
UCHL1, sequence (P09936 whole entry, looked up): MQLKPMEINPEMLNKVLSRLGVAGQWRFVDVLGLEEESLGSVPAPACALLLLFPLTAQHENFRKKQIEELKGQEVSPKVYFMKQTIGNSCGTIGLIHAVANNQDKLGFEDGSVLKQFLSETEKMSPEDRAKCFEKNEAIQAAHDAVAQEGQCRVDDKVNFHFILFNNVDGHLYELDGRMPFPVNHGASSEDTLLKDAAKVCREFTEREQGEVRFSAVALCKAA
Summary of the method: as §1

UCHL3 = target: T4, UCHL3 (UniProt P15374)
T4 sequence (whole entry): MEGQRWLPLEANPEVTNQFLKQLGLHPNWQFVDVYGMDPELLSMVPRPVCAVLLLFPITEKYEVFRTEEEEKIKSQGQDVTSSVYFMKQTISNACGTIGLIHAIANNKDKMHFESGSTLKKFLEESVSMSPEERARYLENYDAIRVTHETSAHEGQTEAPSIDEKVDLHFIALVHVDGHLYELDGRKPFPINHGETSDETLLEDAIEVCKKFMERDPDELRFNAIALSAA
Summary of the method: as §1

UCHL5 = target: T5, UCHL5 (UniProt Q9Y5K5)
T5 sequence (whole entry): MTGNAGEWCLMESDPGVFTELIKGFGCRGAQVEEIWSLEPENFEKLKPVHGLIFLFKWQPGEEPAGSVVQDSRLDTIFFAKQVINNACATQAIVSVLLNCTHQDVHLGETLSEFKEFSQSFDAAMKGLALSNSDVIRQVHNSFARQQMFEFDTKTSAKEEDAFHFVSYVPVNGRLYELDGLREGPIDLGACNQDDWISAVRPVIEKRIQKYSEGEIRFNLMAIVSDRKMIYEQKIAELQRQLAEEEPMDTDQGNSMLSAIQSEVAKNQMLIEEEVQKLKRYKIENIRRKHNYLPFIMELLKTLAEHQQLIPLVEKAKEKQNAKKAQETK
Summary of the method: as §1

USP10 = USP10 (UniProt Q14694)
USP10, sequence (Q14694 whole entry): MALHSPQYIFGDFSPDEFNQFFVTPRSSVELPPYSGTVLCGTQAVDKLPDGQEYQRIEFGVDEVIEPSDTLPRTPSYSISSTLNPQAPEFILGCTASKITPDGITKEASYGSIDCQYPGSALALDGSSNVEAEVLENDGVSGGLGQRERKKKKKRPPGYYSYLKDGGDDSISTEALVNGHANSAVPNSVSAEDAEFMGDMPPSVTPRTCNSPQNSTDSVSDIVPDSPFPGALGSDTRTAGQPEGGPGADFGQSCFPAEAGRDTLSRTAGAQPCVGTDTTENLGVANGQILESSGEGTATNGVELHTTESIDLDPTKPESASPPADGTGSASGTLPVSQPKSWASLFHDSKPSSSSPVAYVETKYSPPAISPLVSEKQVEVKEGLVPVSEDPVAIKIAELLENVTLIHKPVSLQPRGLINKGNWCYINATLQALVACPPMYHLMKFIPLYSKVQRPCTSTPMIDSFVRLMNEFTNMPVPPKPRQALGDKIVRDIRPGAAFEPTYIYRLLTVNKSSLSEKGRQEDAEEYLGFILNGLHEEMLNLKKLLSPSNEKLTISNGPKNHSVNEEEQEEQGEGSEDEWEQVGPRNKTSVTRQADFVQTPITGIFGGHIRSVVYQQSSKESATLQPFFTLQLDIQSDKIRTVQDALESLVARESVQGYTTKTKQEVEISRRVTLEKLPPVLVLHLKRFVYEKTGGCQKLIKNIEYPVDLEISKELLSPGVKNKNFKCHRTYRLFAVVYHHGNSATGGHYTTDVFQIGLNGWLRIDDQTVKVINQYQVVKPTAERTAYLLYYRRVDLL
Summary of the method: as §1

USP15 = target: T6, USP15 (UniProt Q9Y4E8)
T6 sequence (whole entry): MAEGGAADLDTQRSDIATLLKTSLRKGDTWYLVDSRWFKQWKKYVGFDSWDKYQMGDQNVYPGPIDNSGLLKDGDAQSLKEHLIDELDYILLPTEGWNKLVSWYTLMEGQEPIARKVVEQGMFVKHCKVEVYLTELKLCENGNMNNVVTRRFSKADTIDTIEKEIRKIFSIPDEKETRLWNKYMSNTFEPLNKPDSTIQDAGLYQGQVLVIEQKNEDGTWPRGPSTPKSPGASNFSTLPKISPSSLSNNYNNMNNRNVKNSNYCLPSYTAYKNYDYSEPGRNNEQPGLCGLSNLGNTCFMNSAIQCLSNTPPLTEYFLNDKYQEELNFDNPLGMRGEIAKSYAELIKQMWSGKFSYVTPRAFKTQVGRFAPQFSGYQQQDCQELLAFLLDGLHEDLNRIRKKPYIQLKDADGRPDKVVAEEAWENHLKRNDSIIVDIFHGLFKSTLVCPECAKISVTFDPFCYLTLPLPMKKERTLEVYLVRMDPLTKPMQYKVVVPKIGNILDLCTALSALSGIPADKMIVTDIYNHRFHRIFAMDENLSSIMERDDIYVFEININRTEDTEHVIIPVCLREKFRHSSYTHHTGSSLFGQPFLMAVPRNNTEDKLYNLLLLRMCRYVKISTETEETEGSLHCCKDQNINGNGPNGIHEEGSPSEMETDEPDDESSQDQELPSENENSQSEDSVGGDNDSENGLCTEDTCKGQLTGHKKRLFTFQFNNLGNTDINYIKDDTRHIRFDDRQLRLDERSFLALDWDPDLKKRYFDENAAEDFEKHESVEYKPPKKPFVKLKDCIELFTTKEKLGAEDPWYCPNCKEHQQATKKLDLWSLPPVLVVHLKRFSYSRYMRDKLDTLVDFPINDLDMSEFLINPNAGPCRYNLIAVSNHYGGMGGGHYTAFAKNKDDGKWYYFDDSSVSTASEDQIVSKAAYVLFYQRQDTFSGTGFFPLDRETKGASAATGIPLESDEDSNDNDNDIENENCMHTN
Summary of the method: as §1

USP16 = USP16 (UniProt Q9Y5T5)
USP16, sequence (Q9Y5T5 whole entry, looked up): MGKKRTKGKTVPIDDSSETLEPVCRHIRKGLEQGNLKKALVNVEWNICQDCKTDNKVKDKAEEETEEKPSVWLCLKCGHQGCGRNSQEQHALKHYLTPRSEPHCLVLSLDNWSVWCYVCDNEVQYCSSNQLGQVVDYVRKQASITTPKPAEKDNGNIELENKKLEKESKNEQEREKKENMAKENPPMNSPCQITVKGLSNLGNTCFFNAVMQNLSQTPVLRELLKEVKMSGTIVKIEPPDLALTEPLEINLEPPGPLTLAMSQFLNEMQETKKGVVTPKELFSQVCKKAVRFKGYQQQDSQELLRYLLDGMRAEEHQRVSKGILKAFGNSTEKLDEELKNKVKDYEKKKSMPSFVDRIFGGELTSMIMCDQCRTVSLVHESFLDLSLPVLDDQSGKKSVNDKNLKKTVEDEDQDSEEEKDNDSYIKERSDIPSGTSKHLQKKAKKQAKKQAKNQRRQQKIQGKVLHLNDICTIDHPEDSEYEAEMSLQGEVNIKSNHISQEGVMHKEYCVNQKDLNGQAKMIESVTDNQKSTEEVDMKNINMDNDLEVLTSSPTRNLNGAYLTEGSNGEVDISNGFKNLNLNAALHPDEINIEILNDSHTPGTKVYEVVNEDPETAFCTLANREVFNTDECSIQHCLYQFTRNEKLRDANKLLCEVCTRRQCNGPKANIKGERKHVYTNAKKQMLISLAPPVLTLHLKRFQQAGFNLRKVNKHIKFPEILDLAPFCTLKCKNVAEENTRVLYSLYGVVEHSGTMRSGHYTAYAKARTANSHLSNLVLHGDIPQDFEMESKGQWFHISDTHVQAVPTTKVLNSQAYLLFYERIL
Summary of the method: as §1

Measured: log2 ratio of Biotin-Ahx-Ub-VS probe labelling

Cc1ccn2cc(CNC(=O)CCl)nc2c1.Cl
inactive: OTUD6B -0.283 | OTUD7B -0.682 | PRPF8 0.0356 | PSMD7 -0.104 | UCHL1 -0.67 | UCHL3 -0.0928 | UCHL5 -0.311 | USP10 0.0849 | USP15 -0.244 | USP16 0.0424
